Experimental data from PubChem BioAssay (NCATS).
The source made the active and inactive calls. A call without a number means that no potency is given here. The call rests on the fitted dose curve; in most records, active means well fitted inhibition curve with a large enough effect; inconclusive means small, poorly fitted or top-dose-only effect; inactive means flat fitted curve, though single readings scatter.

Biological target: DNA dC->dU-editing enzyme APOBEC-3G (Homo sapiens) (UniProt Q9HC16)
Test: qHTS for inhibitors of Vif-A3G interactions: Validation (AID 588379)
Settings: Vif-A3G protein interaction assay; series mostly up to 46.1 µM
Text: The recent discovery and characterization of host restriction factors, which provide a potent defense to invading retroviruses, has provided new targets for antiviral drug development. APOBEC3G (A3G) and APOBEC3F (A3F) are potent cytidine deaminases that block HIV-1 replication; HIV-1 expresses the Vif protein, which counteracts A3G and A3F by binding to them and inducing their proteasomal degradation.
The Vif-A3G and Vif-A3F interactions provide two potential targets for development of small molecules which can interfere with the ability of Vif to degrade A3G or A3F. […] To identify inhibitors that can interfere with Vif mediated degradation of A3G and A3F, we have developed Hela cell lines that stably express A3G or A3F tagged with eYFP at the C-terminal end (A3G-eYFP or A3F-eYFP, respectively) and Vif. In the absence of an inhibitor, Vif induces degradation of A3G-eYFP and A3F-eYFP, and the cells are not fluorescent. In the presence of an inhibitor, it is expected that Vif will be unable to degrade A3G-eYFP and/or A3F-eYFP, resulting in an increase in yellow fluorescence. In this assays Vif A3G was screened against the Molecular Library Small Molecile Repository (MLSMR).
NIH Chemical Genomics Center [NCGC]
NIH Molecular Libraries Probe Centers Network [MLPCN]
Assay Submitter (PI): Vinay Pathak, National Cancer Institute
5 uL of 700 cells/well of A3G-YFP cells are dispensed into black, clear bottom plates. The plates are incubated overnight at 37 deg C. 23 nL of compounds are added by pintool. The plates are incubated overnight at 37 deg C and then read on the TTP Acumen (Ex 488/ Em 500-530).
Potency means the concentration at half of the fitted maximal effect.

Sequence of DNA dC->dU-editing enzyme APOBEC-3G (Homo sapiens) (Q9HC16 whole entry, looked up): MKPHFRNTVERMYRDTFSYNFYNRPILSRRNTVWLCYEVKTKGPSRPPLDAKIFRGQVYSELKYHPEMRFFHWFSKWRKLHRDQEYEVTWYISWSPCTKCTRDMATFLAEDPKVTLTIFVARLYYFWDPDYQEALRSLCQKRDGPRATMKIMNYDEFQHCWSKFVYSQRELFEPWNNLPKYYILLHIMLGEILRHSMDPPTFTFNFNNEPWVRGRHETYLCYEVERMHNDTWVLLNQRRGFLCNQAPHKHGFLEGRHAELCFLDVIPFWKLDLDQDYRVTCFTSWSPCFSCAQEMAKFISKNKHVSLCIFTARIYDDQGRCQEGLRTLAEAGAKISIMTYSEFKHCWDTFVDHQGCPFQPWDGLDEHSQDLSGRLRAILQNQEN

Compound	Potency
Cc1ccc(CC(Cc2nc3ccccc3[nH]2)c2nc3ccccc3[nH]2)cc1 (stereo not given)	inactive
Clc1ccc2nc(-c3ccccc3)[nH]c2c1	inactive
CC1CC2(C)Oc3ccccc3C3OCC1(COC(=O)Nc1ccccc1)C(C)C32 (stereo not given)	inactive
CC[C@H](/C=C/[C@@H](C)[C@H]1CC[C@H]2C3CC=C4C[C@@H](O)CC[C@]4(C)C3CC[C@]12C)C(C)C (stereo not given in full)	inactive
O=C(/C=C/c1ccc(OCc2ccccc2)cc1)c1cccs1	inactive
C[C@H](C(=O)O)c1cccc(C(=O)c2ccccc2)c1	inactive
CC[C@]12CCCN3CCc4c(n(c5ccccc45)C(=O)C1)[C@H]32	inactive
C[C@H](CCC(=O)O)[C@H]1CC[C@@H]2[C@H]3CC[C@H]4C[C@H](O)CC[C@]4(C)[C@@H]3CC[C@@]21C	inactive
COc1cc(/C=C/C(=O)c2cccs2)cc(OC)c1OC	inactive
CC(=O)OC1CCC2(C)C(CCC3(C)C2C(=O)C=C2C4CC(C)(C(=O)OCCN5CCCCC5)CCC4(C)CCC23C)C1(C)C (stereo not given)	inactive
O=c1cc(-c2ccc(O)cc2)oc2cccc(O)c12	inactive
Cc1cccc(-c2cc(=O)c3cc(Br)ccc3o2)c1	inactive
COc1ccc(-c2coc3ccc(OC4OC(COC(C)=O)C(OC(C)=O)C(OC(C)=O)C4OC(C)=O)c(OC(C)=O)c3c2=O)cc1 (stereo not given)	inactive
COC(=O)CC[C@@H](C)[C@H]1CC[C@H]2[C@@H]3CC[C@@H]4C[C@H](O)CC[C@]4(C)[C@H]3C[C@H](O)[C@]12C	inactive
COc1cc([C@@H]2c3cc4c(cc3C(OC3OC5COC(C)OC5C(O)C3O)C3COC(=O)[C@@H]32)OCO4)cc(OC)c1O (stereo not given in full)	inactive
O=C(/C=C/c1ccc(O)cc1)c1cccs1	inactive
C[C@H]1[C@H]2CC[C@H]3C4CC=C5C[C@@H](N(C)C)CC[C@]5(C)C4CC[C@]23CN1C (stereo not given in full)	inactive
CC(C)=CCC/C(C)=C\COc1c2ccoc2cc2oc(=O)ccc12	inactive
COc1ccc(-c2coc3cc(OC4OC(CO)C(O)C(O)C4O)cc(O)c3c2=O)cc1 (stereo not given)	inactive
CC1C(=O)OC2CC34C5CC(C(C)(C)C)C36C(OC(=O)C6O)OC4(C(=O)O5)C21O (stereo not given)	inactive

Compound	Potency
CC[C@@H]1CN2CCc3cc(OC)c(OC)cc3[C@@H]2C[C@@H]1C[C@H]1NCCc2cc(OC)c(OC)cc21	inactive
O=c1cc(-c2cccc(O)c2)oc2cccc(O)c12	inactive
COc1ccc(/C=C/C(=O)c2ccc(C)s2)cc1	inactive
COc1ccc(-c2oc3cc(OC)ccc3c(=O)c2O)cc1	inactive
COc1cc2c(C=O)c3c4c(cc(OC)c(OC)c4c2cc1OC)CCN3C	21.1 µM (active)
C[C@@H]1O[C@@H](OC[C@H]2O[C@@H](Oc3c(-c4cccc(O)c4O)oc4cc(O)cc(O)c4c3=O)[C@H](O)[C@@H](O)[C@@H]2O)[C@H](O)[C@H](O)[C@H]1O	inactive
C=C1C(=O)OC2C[C@@]3(C)CCCC(=C)[C@@H]3CC12 (stereo not given in full)	inactive
COc1ccccc1-c1oc2ccccc2c(=O)c1O	inactive
CC(=O)OC1CCC2(C)C3CCC4(C)C(CC5CCCCC54C(C)=O)C3CC(=O)[C@@]2(O)C1 (stereo not given in full)	inactive
O=C(/C=C/c1ccc2c(c1)OCO2)c1cccs1	inactive
CC(=O)Oc1ccc(/C=C/C(=O)CC2OC(Oc3cc(OC(C)=O)c4c(c3)O[C@@H](c3ccc(OC(C)=O)cc3)CC4=O)C(OC(C)=O)C(OC(C)=O)C2OC(C)=O)cc1 (stereo not given in full)	inactive
Cc1ccc(C(=O)[C@@H]2[C@H]3C4COC(O4)C(=O)[C@@H]3[C@H]3C=Cc4ccccc4N32)cc1 (stereo not given in full)	inactive
Cc1ccc2oc(-c3ccccc3)cc(=O)c2c1	inactive
COc1cc2c(Cc3c4c5c(cc(OC)c(OC)c5c5c(OC)c(OC)ccc35)CCN4C)c3c4c(cc(OC)c(OC)c4c2cc1OC)CCN3C	inactive
COc1cccc2c1C(=O)CC(c1ccccc1)O2 (stereo not given)	inactive
OC[C@H]1O[C@@H](OC[C@H]2O[C@@H](O)[C@H](O)[C@@H](O)[C@@H]2O)[C@H](O)[C@@H](O)[C@@H]1O	inactive
COc1cc2c(C)c3c4c(cc(OC)c(OC)c4c2cc1OC)CCN3C	inactive
Nc1nc2c(c(=O)[nH]1)N=C(CNc1ccc(C(=O)NC(CCC(=O)O)C(=O)O)cc1)CN2 (stereo not given)	inactive
CC(=O)[C@@H]1[C@H]2[C@H](C(=O)[C@H]3OC[C@@H]2O3)[C@H]2C=Cc3ccccc3N21	inactive
CC(=O)c1c(O)c(C)c(O)c2c1OC1=CC(=O)C(C(C)=O)C(=O)[C@@]12C (stereo not given in full)	inactive
